High-throughput results from PubChem BioAssay.
NPC1 prom act = activates the NPC1 promoter; Huh7 NPC1 promoter luciferase reporter, 24 h; Potency, µM (doses to about 9.22 µM), inactives show top-dose activation, most hits filed as activators; actives 2.4% (n = 320,000); AID 485313; further: % of control where 0% means no effect; nearly all actives have a fitted effect of over 60% in size
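Huh7 reporter cells (NPC1 promoter driving luciferase) are dosed with compound for 24 h at 37 °C, 5% CO2; luciferase detection reagent is then added and luminescence measured after 10 min at ambient temperature.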
KinaseGlo FLuc = blocks Kinase-Glo luciferase, a counter-screen artifact; Q27757; Kinase-Glo luciferase, ATP luminescence, 8 min; Potency, µM (series often up to 38.3 µM), for inactives: at the highest dose activity change, negative = inhibition, hits mostly inhibitors; actives 0.28% (n = 200,000); further: on the % scale 0 is the no-effect control and ±100 the full control effect; nearly all actives have a fitted effect of over 60% in size
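Recombinant Kinase-Glo luciferase, 10 uM ATP (linear range), luciferin; imidazole pH 7.2 / KCl / MgCl2 / Tween / BSA buffer; 8 min RT; luminescence.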
ELG1 genotoxic = induces genotoxicity in HEK293T cells with luciferase-tagged ELG1 | HEK293T ELG1-luciferase reporter, luminescence, 16 h | Potency, µM (series often up to 46 µM), without a hit: at the top dose activity change, positive = activation, most hits filed as activators | actives 1.3% (n = 330,000) | AID 504466; further: % of control where 0% means no effect; nearly all actives have a fitted effect of over 60% in size
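Cells (2,000/well) expressing the ELG1-luciferase fusion are dosed by pin tool and kept 16 hr at 37 °C, 5% CO2. Signal comes from ONE-Glo luciferase reagent after 30 min at room temperature.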
FLuc modulator = inhibits or activates purified firefly luciferase, miR-21 counter-screen | purified FLuc, Km substrates, luminescence inhibition | P08659 | Potency, µM (highest dose often 57.5 µM), inactives show at the highest dose activity change, negative = inhibition, actives largely listed as inhibitors | actives 6.9% (n = 360,000);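 further: plate controls were vehicle for no effect and reference inhibitor for full effect; nearly all actives have a fitted effect of over 55% in size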
Target sequence (P08659 whole entry, looked up): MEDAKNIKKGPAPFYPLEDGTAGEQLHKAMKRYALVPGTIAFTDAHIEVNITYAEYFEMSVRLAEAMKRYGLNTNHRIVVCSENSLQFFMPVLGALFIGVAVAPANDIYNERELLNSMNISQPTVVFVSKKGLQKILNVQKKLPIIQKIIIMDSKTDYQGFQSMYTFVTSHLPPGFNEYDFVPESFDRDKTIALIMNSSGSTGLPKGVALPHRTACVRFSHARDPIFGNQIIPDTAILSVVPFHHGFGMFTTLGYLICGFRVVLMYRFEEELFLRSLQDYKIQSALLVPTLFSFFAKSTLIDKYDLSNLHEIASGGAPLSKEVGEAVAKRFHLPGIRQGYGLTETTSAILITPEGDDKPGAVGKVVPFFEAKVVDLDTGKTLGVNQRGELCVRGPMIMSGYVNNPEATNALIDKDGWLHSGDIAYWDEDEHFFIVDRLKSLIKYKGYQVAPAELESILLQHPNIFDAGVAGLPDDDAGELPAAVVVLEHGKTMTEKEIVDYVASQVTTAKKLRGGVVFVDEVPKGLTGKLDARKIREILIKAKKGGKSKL
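Purified P. pyralis luciferase (10nM final) with 10uM D-luciferin and 10uM ATP (Km levels) in 50mM Tris acetate pH 7.5, 10mM Mg acetate, 0.01% Tween-20, 0.05% BSA; qHTS 6-point titration, ~60 µM downward; luminescence read.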
SMN2 splice enh = increases expression of the SMN2 splice variant. Potency, µM (series often up to 46.1 µM), for the others: at the top dose activity change, positive = activation, most hits filed as activators. actives 2.8% (n = 210,000). HEK293 SMN2-luciferase splicing reporter, luminescence, 30-36 h; further: % of control where 0% means no effect; nearly all actives have a fitted effect of over 55% in size
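HEK293 cells carry an SMN2 minigene-luciferase reporter in which exon 7 inclusion puts luciferase in frame. Cells were seeded at 2000 cells/well, attached for 10-12 hours, then exposed to compounds for 30-36 hours at 37C before ONE-Glo luminescence.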
Rab9 prom act = activates the Rab9 promoter. Huh7 Rab9 promoter-luciferase reporter, luminescence, 24 h. Potency, µM (doses to about 9.22 µM), without a hit: top-dose activation, negative = inhibition, hits mostly activators. actives 2.8% (n = 320,000). AID 485297; further: % of control where 0% means no effect; nearly all actives have a fitted effect of over 60% in size
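Luminescence from Amplite-detected luciferase (10 minutes, ambient) reports Rab9 promoter activation. Before that, stable Rab9-luciferase Huh7 cells (1500/well, reduced-serum OP-MEM I plus 10% FBS) were exposed to compound for 24 hours at 37C.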
Active calls of the source: *; ? = inconclusive; . = no result shown; [ ] = remark or other dose. Compounds with a hit are over-represented: about 7.5% of the library has one in this group of screens. The call rests on the fitted dose curve; in most records, active means well fitted curve in the direction sought with a large enough effect; inconclusive means small, poorly fitted or top-dose-only effect, or another doubt; inactive means no such curve, though single readings can be large; an effect the other way counts as inactive or inconclusive. Potency means the concentration at half of the fitted maximal effect.

SMILES	NPC1 prom act	KinaseGlo FLuc	ELG1 genotoxic	FLuc modulator	SMN2 splice enh	Rab9 prom act
Cc1ccc(C(=O)COC(=O)CCC(=O)NC2CCCCC2)cc1C	0.5%	-4.3%	-2.7%	9.53µM*	0.3%	1.7%
Cn1c(-c2ccccc2)cnc1SCC(=O)N1CCCc2ccccc21	3.1%	1.1%	1.1%	?	-13.5%[1.84 µM]	1.6%
CC(C)(C)NC(=O)Nc1nnc(SCC(=O)NC2CCCCC2)s1	16.9%	.	1.1%	10.7µM*	.	19.6%
O=C(Nc1nccs1)c1ncc(Cl)c(Cl)c1Cl	-0.3%	.	-14.1%	13.5µM*	.	5.4%
CCC1CCc2c(sc(NC(=O)c3cnccn3)c2C(N)=O)C1 (stereo not given)	25.7%	.	15.0%	2.39µM*	.	25.3%
O=C(Nc1cccc(O)c1)c1cc(-c2ccco2)on1	-2.0%	-5.2%	?	0.953µM*	10.6%	1.5%
COc1ccc(-c2csc(NC(=O)CSc3nc(SC)ns3)n2)cc1	?	-1.2%	?	?	22.4µM*	25.8%
Nc1cccc2cc(-c3ccccc3)oc12	3.98µM*	.	?	4.78µM*	.	?
CC(=O)Nc1cccc(-c2nc3ccc(NC(C)=O)cc3s2)c1	3.16µM*	1.6%	?	3.01µM*	12.6µM*	0.891µM*
CC(C)CN(CCCNC(=O)c1cc(=O)[nH]c2ccc(S(=O)(=O)N3CCCCCC3)cc12)CC(C)C	.	.	.	2.3%	.	.
COc1cccc(C(=O)N/N=c2\sc3ccccc3n2C)c1	1.0%	-2.7%	3.4%	?	18.5%	-4.0%
CCN(CC)c1ccc(-c2nc3cnccc3n2C)cc1	3.98µM*	-4.8%	?	4.78µM*	?	3.98µM*
CC(Sc1nc(-c2ccc(F)cc2)cs1)C(=O)Nc1ccc(Cl)cn1 (stereo not given)	5.5%	-2.5%	-5.4%	0.2%	-2.7%	-0.6%
O=[N+]([O-])c1ccc2nc(NS(=O)(=O)c3ccccc3[N+](=O)[O-])sc2c1	?	.	6.1%	10.7µM*	.	19.2%
CCN(CC)C(=O)CCCSc1nnc(Nc2ccccc2F)s1	?	-7.6%	17.2%	16.9µM*	.	1.78µM*
N=C1C2=C3Sc4ccccc4N3CCCC2=NN1c1cccc(S(=O)(=O)O)c1	-3.7%	.	-0.7%	19µM*	.	-2.0%
CCCNc1ccc(C(=O)OCC)cc1[N+](=O)[O-]	?	-1.1%	?	26.9µM*	-10.6%	?
CCOC(=O)Cc1ccc(NC(=O)N(Cc2ccc(OC)cc2)C2CCN(C(C)=O)CC2)cc1	.	.	.	-3.2%	.	.
O=C(Nc1ccc(N2CCOCC2)c(Cl)c1)c1ccccc1F	3.16µM*	3.4%	5.17µM*	9.53µM*	23.8%	3.55µM*
COc1ccccc1OCC(=O)Nc1cccc(N(C)S(C)(=O)=O)c1	12.5%	-2.7%	2.4%	16.9µM*	14.1%	0.0%
CCOc1ccc(CCNC(=O)COC(=O)c2nccnc2N)cc1OCC	-2.6%	.	10.8%	0.2%	.	2.4%
CCc1ccc(-c2cc(C(=O)Nn3cnnc3)c3ccccc3n2)cc1	?	8.91µM*	?	0.0675µM*	?	?
Cc1ccc(NC(=O)C2CC2c2ccccc2)c([N+](=O)[O-])c1 (stereo not given)	?	.	?	19µM*	.	22.2%
COc1ccc(N2C(=O)CC(Sc3nc4c(cc3C#N)CCC4)C2=O)cc1 (stereo not given)	?	-6.7%	6.2%	-2.1%	.	?
COc1ccc(CNC(=O)Nc2cccc(Cl)c2)cc1	2.51µM*	.	?	?	.	?
SMILES	NPC1 prom act	KinaseGlo FLuc	ELG1 genotoxic	FLuc modulator	SMN2 splice enh	Rab9 prom act
COc1cccc(Nc2cc(-c3ccccc3)nc(C)n2)c1	.	.	.	26.9µM*	.	.
COc1cc(Cl)ccc1OCc1cc(C(=O)N(C)Cc2nnc(C)o2)no1	28.9%	.	?	?	.	26.5%
O=C(Nc1ccc(N2CCOCC2)c(Cl)c1)C1CCCCC1	18.3%	0.4%	?	?	-12.3%	12.7%
COc1ccc(CNC(=O)c2cc3cccc4c3n2CC(C)S4)cc1 (stereo not given)	.	.	.	7.7%	.	.
CCCCOc1ccc2c(c1)C(=O)c1cc(O)ccc1-2	?	-0.1%	?	26.9µM*	.	3.16µM*
CCOc1cc(/C=C2/C(=N)N3C(=NC2=O)SN=C3S(C)(=O)=O)ccc1OS(=O)(=O)c1ccccc1	-0.5%	.	4.8%	?	.	4.9%
COC(=O)C(Cc1c[nH]c2ccccc12)NC(=O)c1ccccc1Br (stereo not given)	-0.1%	.	-0.3%	4.26µM*	.	-0.6%
C[n+]1cccc(/C=C\c2ccc3cccc(O)c3n2)c1	.	-5.6%[7.66 µM]	.	.	-8.8%[9.22 µM]	.
COc1ccccc1C(=O)NC(=O)Nc1cccc(Cl)c1	?	.	?	2.69µM*	.	3.98µM*
COc1ccc(Cn2cccc(NC(=O)Nc3cccc(C#N)c3)c2=O)cc1	-3.0%	0.1%	-10.4%	2.1%	-34.9%	-14.7%
COc1cccc(/C=N/NC(=O)CNC(=O)/C=C\c2ccccc2)c1O	-6.1%	.	17.6%	10.7µM*	.	-12.3%
COc1ccc2oc(C(=O)OCC(=O)N3CCN(S(=O)(=O)c4ccc(C)cc4)CC3)c(C)c2c1	0.7%	.	-12.6%	-5.9%	.	4.9%
Oc1c(CNc2ccccc2)cc(COCc2ccccc2)c2cccnc12	-13.8%	.	-0.9%	0.4%	.	-15.5%
CCCc1cc(C(=O)N2CCCC(Nc3ccc(C)c(C)c3)C2)n(C)n1 (stereo not given)	-2.8%	.	-8.0%	1.4%	.	-3.6%
COc1ccc(-c2noc3c2-c2nc(-c4cccc(C)c4)sc2CC3)cc1	-1.7%	.	-0.1%	-0.4%	.	-3.4%
COc1ccc(/C=C/C(=O)OCC(=O)NCc2ccco2)c(OC)c1	-1.6%	1.7%	-0.2%	?	?	-1.1%
COc1ccc(NC(=O)Nc2ncccc2C)cc1	?	-4.6%	?	10.7µM*	11.2µM*	?
Cc1ccc2nc(-c3ccc(NC(=O)Cc4ccccc4)cc3)sc2c1	.	.	.	10.7µM*	?	.
COc1ccc(/C=N/NC(=O)Cc2cccs2)cc1	?	.	?	16.9µM*	.	?
CCSc1ncccc1C(=O)N[C@@H](CCSC)C(=O)OC	1.9%	.	0.7%	0.0%	.	-3.5%
CN(C)c1ccc(/C=N/NC(=O)c2ccc3c(c2)OCCO3)cc1	?	.	?	4.78µM*	.	?
O=C(COC(=O)COc1ccccc1F)Nc1ccc(Cl)cn1	-2.5%	.	-2.4%	-8.0%	.	-1.7%
N#CC(C(=O)Nc1ccccc1)=C1Nc2ccccc2N1	-0.9%	-0.2%	4.6%	21.3µM*	-26.3%	18.6%
COc1cccc(/C=N/Nc2nc3ccccc3n3cnnc23)c1	-1.2%	-2.2%	-1.2%	-5.9%	-5.6%	-6.8%
